Source: PubChem
MITF inhib = blocks MITF activity; TRPM1 promoter luciferase, luminescence, 24 h; inhibition, % (concentration not given with the values); 37,000 compounds, 0.28% hits; AID 2240; in the data active = inhibition above about 85%; inconclusive = no clear call, values can overlap the other calls; inactive = below about 68%;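 also: human melanocyte line stably carrying TRPM1 promoter luciferase reporter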
NOMO-1 viab = STK33 inhibitor candidate reducing NOMO-1 cell viability; NOMO-1 AML viability, CellTiter-Glo luminescence, 72 h; inhibition, % (concentration not given with the values); 37,000 compounds, 7.5% hits; AID 2330; in the data active = inhibition above about 80%; inconclusive = no clear call, values can overlap the other calls
Hedgehog inh = blocks Sonic Hedgehog signaling; Shh-LIGHT2 Gli-luciferase reporter, 30 h; inhibition, % (test concentration not listed); 22,000 compounds, 2.1% hits;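 active = mean inhibition across valid replicates above about 65%, limit read from the data; inconclusive = mean under the limit, yet half or more replicates past it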;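 also: pathway switched on by Shh-conditioned medium diluted 1 in 25 in low serum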
An asterisk follows results filed as active; u = inconclusive; x = no result shown. Shown are actives, neighbours in structure and some others; about 7.8% of the full set was active somewhere.

SMILES | MITF inhib | NOMO-1 viab | Hedgehog inh
C[C@@H]1CN([C@@H](C)CO)C(=O)c2cccc(NS(C)(=O)=O)c2O[C@H]1CN(C)Cc1ccc(C(=O)O)cc1 | -2 | -7 | -9
O=c1cc(CSc2ccccn2)c2ccc(O)cc2o1 | -48 | 20 | -19
Cc1ccc2ccc(C(Nc3ccccn3)c3ccc(C(C)C)cc3)c(O)c2n1 (configuration not stated) | 24 | 108* | x
C[C@@H]1CN([C@H](C)CO)C(=O)Cc2cc(NC(=O)Nc3ccccc3)ccc2O[C@H]1CN(C)Cc1ccc(C(F)(F)F)cc1 | 3 | 118* | 28
COc1ccccc1NC(=O)Cn1cnc2ccccc2c1=O | -5 | 10 | x
C[C@@H]1CN([C@@H](C)CO)C(=O)c2cccc(NC(=O)Nc3ccc(C(F)(F)F)cc3)c2O[C@@H]1CN(C)C(=O)Nc1ccc(F)cc1 | 18 | 50 | -6
CC(C)NC(=O)N(C)C[C@@H]1Oc2ccc(NS(C)(=O)=O)cc2CC(=O)N([C@@H](C)CO)C[C@@H]1C | -5 | 11 | 4
CCCOc1ccc(Oc2nc(Nc3ccc(C)cc3)nc(N3CCOCC3)n2)nn1 | -60 | -5 | x
CCOC(=O)c1cnc2ccc(OCC)cc2c1N(C)Cc1ccccc1 | 30 | 96* | 13
O=C(O)COc1ccc(Cl)cc1C1C2=C(CCCC2=O)NC2=C1C(=O)CCC2 | -2 | -9 | x
C[C@@H]1CN([C@H](C)CO)C(=O)c2cc(NC(=O)Nc3cccc4ccccc34)ccc2O[C@@H]1CN(C)Cc1ccc(Cl)c(Cl)c1 | 27 | 101* | 3
O=C(/C=C/CCc1ccccc1)CCc1ccccc1 | 1 | 121* | -3
COC(=O)c1cccc(NC(=O)CSc2nc3ccccc3s2)c1 | -28 | 1 | x
COc1cccc(NC(=O)c2ccc(OC)c(OC)c2)c1 | -129 | 39 | -37
CC(C)CCCC(C)(O)c1ccc(C(=O)O)cc1O (configuration not stated) | -26 | -1 | -25
Cc1csc2sc(-c3ccnc(SCC(=O)c4ccccc4)n3)c(C)c12 | -24 | 1 | 70*
C[C@H]1CN([C@@H](C)CO)C(=O)c2cc(NC(=O)Nc3ccc(C(F)(F)F)cc3)ccc2O[C@@H]1CN(C)Cc1ccccc1 | 8 | 94* | x
COc1ccc(S(=O)(=O)Nc2cccc3c2O[C@H](CN(C)C)[C@@H](C)CN([C@@H](C)CO)C3=O)cc1 | -2 | -11 | 3
Cn1c(=NC(=O)c2ccc(F)cc2)sc2ccccc21 | 42 | 39 | -102
Cc1cc(OCC(=O)Nc2cc(-c3nc4ncccc4o3)ccc2C)ccc1Cl | 33 | 66 | x
C[C@H]1CN([C@@H](C)CO)C(=O)c2cccc(NC(=O)Nc3ccc(C(F)(F)F)cc3)c2O[C@@H]1CN(C)C(=O)Nc1cccc2ccccc12 | 39 | 102* | -28
CC(C)(C)c1ccc(OCC(=O)N(c2ccccn2)C2CCCCC2)cc1 | 14 | 44 | x
Cc1cc(C)c(C#N)c(Sc2ncnc3c2nnn3Cc2ccccc2)n1 | 71 | 116* | x
Cc1ccc(S(=O)(=O)N(C)C[C@H]2Oc3c(NS(=O)(=O)c4ccc(F)cc4)cccc3C(=O)N([C@@H](C)CO)C[C@H]2C)cc1 | -2 | 58 | -6
CCOC(=O)c1c(C(C)(C)C)oc2ccc(OCC(=O)OC)cc12 | -17 | 28 | -25
SMILES | MITF inhib | NOMO-1 viab | Hedgehog inh
COc1ccc(-n2c(-c3cccc(OC)c3)csc2=NCc2cccnc2)cc1 | 54 | 43 | 71*
Cc1ccc(S(=O)(=O)Nc2ccc3c(c2)C(=O)N([C@H](C)CO)C[C@H](C)[C@@H](CN(C)Cc2ccc(C(F)(F)F)cc2)O3)cc1 | 3 | 69 | -2
C[C@@H]1CN([C@H](C)CO)C(=O)c2cccc(NC(=O)C3CC3)c2O[C@@H]1CN(C)Cc1ccc(C(F)(F)F)cc1 | -3 | -1 | -35
COc1ccccc1NC(=O)C1c2ccccc2Oc2ccccc21 | 7 | u | x
C[C@H]1CN([C@@H](C)CO)C(=O)Cc2cc(NC(=O)NC3CCCCC3)ccc2O[C@@H]1CN(C)Cc1ccncc1 | -14 | 18 | x
CNC(=O)CSCc1ccc(Br)cc1 | -30 | 18 | -57
COc1cc(NC(=O)COc2cccc(C)c2C)ccc1NC(=O)c1ccccc1Cl | -25 | 26 | x
COc1ccc(S(=O)(=O)Nc2ccc3c(c2)CC(=O)N([C@H](C)CO)C[C@@H](C)[C@H](CN(C)C(=O)NC(C)C)O3)cc1 | 4 | -21 | 1
O=C(ON1C(=O)c2ccccc2C1=O)c1ccco1 | -1 | 115* | x
CCCNC(=O)[C@H]1O[C@@H]1C(=O)N[C@H](C(=O)N1CCC[C@H]1C(=O)OC)C(C)CC (some centres not stated) | 70 | 141* | 23
CC(C)NC(=O)Nc1ccc2c(c1)CC(=O)N([C@@H](C)CO)C[C@H](C)[C@@H](CN(C)Cc1ccc(Cl)c(Cl)c1)O2 | 5 | -2 | 31
Cc1ccc2oc(-c3ccc(C)c(NC(=O)COc4ccc(Br)cc4)c3)nc2c1 | -21 | 44 | x
CC(=O)c1cccc(N(CC(=O)N(C)C)S(C)(=O)=O)c1 | -3 | 20 | x
C[C@@H]1CN([C@H](C)CO)C(=O)c2cccc(NC(=O)Nc3ccc4c(c3)OCO4)c2O[C@H]1CN(C)Cc1ccc(C(F)(F)F)cc1 | 28 | 104* | 3
C[C@H](CO)N1C[C@H](C)[C@H](CN(C)CC2CCCCC2)Oc2c(NC(=O)c3nc4ccccc4s3)cccc2C1=O | -16 | u | 18
CCCC1=NN(C(=O)/C=C/c2cccs2)C(=O)C1Cc1c(F)cccc1Cl (configuration not stated) | -16 | 52 | x
CC(C(=O)Nc1cccc2cccnc12)N1C(=O)c2ccccc2C1=O (configuration not stated) | 1 | -4 | x
C[S+](O)c1ccc(CSc2nc(-c3ccc(F)cc3)c(-c3ccncc3)[nH]2)cc1 (configuration not stated) | -7 | -37 | -55
C[C@@H]1CN([C@@H](C)CO)C(=O)c2cccc(NC(=O)c3ccncc3)c2O[C@@H]1CN(C)Cc1ccc(Oc2ccccc2)cc1 | -12 | 9 | -4
C[C@@H]1CCCCO[C@@H](CN(C)Cc2ccc(C(F)(F)F)cc2)[C@@H](C)CN([C@H](C)CO)C(=O)c2cc(NC(=O)Nc3ccc(C(F)(F)F)cc3)ccc2O1 | -1 | 107* | 24
C[C@@H]1CN([C@@H](C)CO)C(=O)c2cc(NC(=O)C3CC3)ccc2O[C@@H]1CN(C)Cc1ccc(C(=O)Nc2ccccc2N)cc1 | -12 | 105* | x
C[C@@H]1CCCCO[C@H](CN(C)Cc2ccc(C(F)(F)F)cc2)[C@@H](C)CN([C@H](C)CO)C(=O)c2cc(NC(=O)Nc3ccc(C(F)(F)F)cc3)ccc2O1 | 0 | 113* | -41
COc1ccc(NC(=O)Nc2ccc3c(c2)CC(=O)N([C@H](C)CO)C[C@H](C)[C@H](CN(C)C(=O)Nc2c(C)noc2C)O3)cc1 | -2 | -6 | -55
Cc1noc(C)c1NC(=O)N(C)C[C@@H]1Oc2c(NS(=O)(=O)c3cn(C)cn3)cccc2C(=O)N([C@H](C)CO)C[C@H]1C | -7 | 21 | -21
CC(C)(CCO[C@@H]1O[C@H](CO[C@@H]2OC[C@@H](O)[C@H](O)[C@H]2O)[C@@H](O)[C@H](O)[C@H]1O)C[C@@H]1C(C(=O)O)=CC[C@]2(C(=O)O)C1=CCC1[C@@]3(C)CC[C@H](O[C@@H]4O[C@H](CO[C@@H]5O[C@H](CO)[C@@H](O)[C@H](O)[C@H]5O)[C@@H](O)[C@H](O)[C@H]4O)C(C)(C)C3CC[C@]12C (some centres not stated) | x | x | 106*
C[C@@H]1CN([C@@H](C)CO)C(=O)c2cccc(NC(=O)c3cnccn3)c2O[C@@H]1CN(C)S(=O)(=O)c1ccccc1 | -4 | 1 | 3
Cc1ccc(N(CC(=O)O)S(C)(=O)=O)cc1C | -6 | 2 | x
Cc1ccc(S(=O)(=O)Nc2ccc3c(c2)C(=O)N([C@H](C)CO)C[C@@H](C)[C@@H](CN(C)Cc2ccc(Cl)c(Cl)c2)O3)cc1 | 44 | 72 | 41
C[C@@H]1CN([C@@H](C)CO)C(=O)c2cc(NC(=O)C3CCCCC3)ccc2O[C@@H]1CN(C)Cc1ccc(Cl)c(Cl)c1 | 67 | 60 | 21
